For some of these results: Results with a measured potency or affinity are listed apart.
What was measured:
Design in all cases: scale not given: direction of the effect not stated beside the values
[1] = target: Protein translocase subunit SecA (Escherichia coli (strain K12)) (UniProt P10408); experiment: Assay to Identify E. coli SecA ATPase Inhibitors; assay type: functional; settings: 30 µM
[2] = target: T1, Ubiquitin-activating enzyme e1, putative (Leishmania donovani (strain BPK282A1)) (UniProt E9BSI1); experiment: Leishmania donovani Ubiquitin Activating Enzyme (LdE1); assay type: functional; settings: 30 µM
T1 sequence (whole entry): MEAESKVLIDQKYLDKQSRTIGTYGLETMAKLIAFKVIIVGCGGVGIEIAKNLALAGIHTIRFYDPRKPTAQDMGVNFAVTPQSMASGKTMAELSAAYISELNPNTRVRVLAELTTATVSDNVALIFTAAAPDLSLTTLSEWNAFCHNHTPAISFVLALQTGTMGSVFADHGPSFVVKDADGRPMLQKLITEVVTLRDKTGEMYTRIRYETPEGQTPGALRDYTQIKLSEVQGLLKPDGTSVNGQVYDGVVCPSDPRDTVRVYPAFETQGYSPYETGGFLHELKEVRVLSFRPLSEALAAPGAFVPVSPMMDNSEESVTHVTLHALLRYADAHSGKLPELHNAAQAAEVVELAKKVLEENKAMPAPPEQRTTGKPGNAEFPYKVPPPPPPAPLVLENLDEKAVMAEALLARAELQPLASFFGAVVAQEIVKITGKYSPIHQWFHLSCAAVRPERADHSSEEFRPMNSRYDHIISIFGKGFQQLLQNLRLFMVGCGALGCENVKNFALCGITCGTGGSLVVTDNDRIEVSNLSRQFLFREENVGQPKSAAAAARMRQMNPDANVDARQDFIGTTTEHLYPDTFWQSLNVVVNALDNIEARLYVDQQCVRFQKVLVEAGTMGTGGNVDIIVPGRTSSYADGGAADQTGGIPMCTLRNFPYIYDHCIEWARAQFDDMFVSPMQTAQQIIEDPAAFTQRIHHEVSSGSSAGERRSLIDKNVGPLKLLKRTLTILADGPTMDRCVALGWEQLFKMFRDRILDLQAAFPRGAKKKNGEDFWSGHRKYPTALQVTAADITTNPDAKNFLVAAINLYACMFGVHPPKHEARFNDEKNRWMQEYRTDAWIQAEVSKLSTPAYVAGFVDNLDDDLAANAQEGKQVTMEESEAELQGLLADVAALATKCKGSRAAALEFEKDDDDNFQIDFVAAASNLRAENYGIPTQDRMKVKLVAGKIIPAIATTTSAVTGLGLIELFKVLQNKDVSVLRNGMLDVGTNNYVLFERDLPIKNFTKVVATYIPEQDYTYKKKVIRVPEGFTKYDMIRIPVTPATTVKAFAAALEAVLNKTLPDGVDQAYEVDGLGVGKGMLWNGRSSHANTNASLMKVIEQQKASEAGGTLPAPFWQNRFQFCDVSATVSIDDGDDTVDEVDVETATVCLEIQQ

[3] = target: AMP-activated protein kinase, AMPK (Homo sapiens) (UniProt P54646+O43741+P54619+Q9UGJ0+Q9Y478+Q13131+Q9UGI9); experiment: AMP-dependent Kinase enzyme assay. An in vitro enzyme assay that detects ADP turnover that is directly proportional to AMPK activity. This uses naive AMPK that is activated during the assay with MK-8722; assay type: functional; settings: 30 µM
[4] = target: Sialic acid-binding Ig-like lectin 9 (Homo sapiens) (UniProt Q9Y336); experiment: Hs-Siglec9 ALPHAscreen SOP 20170721; settings: 10 µM
Chain of Sialic acid-binding Ig-like lectin 9 (Homo sapiens) (Q9Y336 whole entry): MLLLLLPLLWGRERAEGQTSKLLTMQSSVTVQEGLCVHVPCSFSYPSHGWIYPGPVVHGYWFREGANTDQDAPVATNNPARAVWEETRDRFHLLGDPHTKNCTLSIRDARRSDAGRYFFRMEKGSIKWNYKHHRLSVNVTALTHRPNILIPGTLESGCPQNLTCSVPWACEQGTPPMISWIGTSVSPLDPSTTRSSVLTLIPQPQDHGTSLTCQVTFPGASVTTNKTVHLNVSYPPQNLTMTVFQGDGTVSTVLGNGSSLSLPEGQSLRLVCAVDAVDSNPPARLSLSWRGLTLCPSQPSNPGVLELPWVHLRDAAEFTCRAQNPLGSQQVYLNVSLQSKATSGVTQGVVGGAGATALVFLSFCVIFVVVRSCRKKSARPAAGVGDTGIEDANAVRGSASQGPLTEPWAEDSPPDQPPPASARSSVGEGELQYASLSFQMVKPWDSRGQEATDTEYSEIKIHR

Trypanosoma cruzi = experiment: Trypanosoma cruzi phosphomannomutase and mannose-1-phosphate guanylyltransferase assay; assay type: functional; settings: 10 µM
[5] = target: T2, Arginase-2, mitochondrial (Homo sapiens) (UniProt P78540); experiment: in vitro enzyme assay to detect the production of urea directly proportional to the activity of Arginase II; assay type: functional; settings: 33.3 µM; note: in the data most compounds retested in dose-response had high values
T2 sequence (whole entry): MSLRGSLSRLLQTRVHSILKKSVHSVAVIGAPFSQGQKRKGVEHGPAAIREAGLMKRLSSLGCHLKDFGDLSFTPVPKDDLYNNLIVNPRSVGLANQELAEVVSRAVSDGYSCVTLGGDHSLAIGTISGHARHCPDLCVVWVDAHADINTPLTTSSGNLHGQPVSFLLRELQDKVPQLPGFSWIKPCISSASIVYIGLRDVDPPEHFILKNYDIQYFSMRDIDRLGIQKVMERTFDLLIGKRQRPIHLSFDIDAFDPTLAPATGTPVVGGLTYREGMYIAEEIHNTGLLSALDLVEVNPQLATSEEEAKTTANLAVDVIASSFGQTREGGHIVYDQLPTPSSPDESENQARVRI

[6] = target: T3, Proteasome subunit beta (Trypanosoma cruzi) (UniProt O96673); experiment: Trypanosoma cruzi proteasome chymotrypsin-like activity (TcProtChymo) assay.; note: in the data most compounds retested in dose-response had high values; assay type: functional; settings: 9.37 µM
T3 sequence (whole entry): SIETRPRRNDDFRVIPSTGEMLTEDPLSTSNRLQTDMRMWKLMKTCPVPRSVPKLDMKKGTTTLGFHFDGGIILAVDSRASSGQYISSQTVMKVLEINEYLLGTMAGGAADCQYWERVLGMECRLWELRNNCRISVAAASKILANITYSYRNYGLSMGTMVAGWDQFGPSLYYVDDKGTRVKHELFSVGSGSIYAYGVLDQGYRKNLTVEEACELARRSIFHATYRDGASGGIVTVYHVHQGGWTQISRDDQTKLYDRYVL

Homo sapiens = species on record: Homo sapiens; experiment: To identify inhibition of the IFN signalling (Jak-Stat) pathway via expression of an eGFP reporter gene under the control of an IFN-stimulated response element (ISRE) containing MxA promoter.; assay type: functional; settings: 30 µM
[7] = target: T4, Tyrosyl-tRNA synthetase, putative (Trypanosoma cruzi (strain CL Brener)) (UniProt Q4DSP6); experiment: Trypanosoma cruzi tyrosyl tRNA synthetase (TcYRS) _High Tyrosine SOP; assay type: functional; settings: 30 µM; note: in the data most compounds retested in dose-response had high values
T4 sequence (whole entry): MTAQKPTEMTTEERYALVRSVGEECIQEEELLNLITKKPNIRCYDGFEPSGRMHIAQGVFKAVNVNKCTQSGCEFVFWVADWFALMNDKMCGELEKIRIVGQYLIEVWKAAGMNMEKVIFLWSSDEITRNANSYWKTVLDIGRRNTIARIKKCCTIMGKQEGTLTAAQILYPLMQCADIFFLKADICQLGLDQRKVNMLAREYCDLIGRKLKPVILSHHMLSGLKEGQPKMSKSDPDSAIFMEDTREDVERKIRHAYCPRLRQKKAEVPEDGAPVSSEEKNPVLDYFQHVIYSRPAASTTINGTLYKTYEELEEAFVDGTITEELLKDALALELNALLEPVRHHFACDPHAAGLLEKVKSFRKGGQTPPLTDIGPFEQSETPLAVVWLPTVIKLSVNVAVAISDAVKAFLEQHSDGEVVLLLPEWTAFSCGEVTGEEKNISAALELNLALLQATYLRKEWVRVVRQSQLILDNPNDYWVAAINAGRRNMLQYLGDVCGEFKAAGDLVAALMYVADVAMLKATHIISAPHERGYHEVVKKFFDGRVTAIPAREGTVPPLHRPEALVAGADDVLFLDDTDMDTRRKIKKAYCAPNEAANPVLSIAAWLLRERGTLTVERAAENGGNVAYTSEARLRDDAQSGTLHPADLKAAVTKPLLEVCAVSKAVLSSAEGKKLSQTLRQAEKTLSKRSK

[8] = target: T4, Tyrosyl-tRNA synthetase, putative (Trypanosoma cruzi (strain CL Brener)); experiment: Trypanosoma cruzi tyrosyl tRNA synthetase (TcYRS) SOP; assay type: functional; settings: 30 µM
[9] = target: Chromo domain-containing protein 1 (Saccharomyces cerevisiae (strain ATCC 204508 / S288c) (Baker's yeast)) (UniProt P32657); experiment: ScCHD-1 Enzyme Inhibition Assay; assay type: functional; settings: 30 µM; note: in the data most compounds retested in dose-response had high values
Chain of Chromo domain-containing protein 1 (Saccharomyces cerevisiae (strain ATCC 204508 / S288c) (Baker's yeast)) (P32657 whole entry, the tested form may be a part): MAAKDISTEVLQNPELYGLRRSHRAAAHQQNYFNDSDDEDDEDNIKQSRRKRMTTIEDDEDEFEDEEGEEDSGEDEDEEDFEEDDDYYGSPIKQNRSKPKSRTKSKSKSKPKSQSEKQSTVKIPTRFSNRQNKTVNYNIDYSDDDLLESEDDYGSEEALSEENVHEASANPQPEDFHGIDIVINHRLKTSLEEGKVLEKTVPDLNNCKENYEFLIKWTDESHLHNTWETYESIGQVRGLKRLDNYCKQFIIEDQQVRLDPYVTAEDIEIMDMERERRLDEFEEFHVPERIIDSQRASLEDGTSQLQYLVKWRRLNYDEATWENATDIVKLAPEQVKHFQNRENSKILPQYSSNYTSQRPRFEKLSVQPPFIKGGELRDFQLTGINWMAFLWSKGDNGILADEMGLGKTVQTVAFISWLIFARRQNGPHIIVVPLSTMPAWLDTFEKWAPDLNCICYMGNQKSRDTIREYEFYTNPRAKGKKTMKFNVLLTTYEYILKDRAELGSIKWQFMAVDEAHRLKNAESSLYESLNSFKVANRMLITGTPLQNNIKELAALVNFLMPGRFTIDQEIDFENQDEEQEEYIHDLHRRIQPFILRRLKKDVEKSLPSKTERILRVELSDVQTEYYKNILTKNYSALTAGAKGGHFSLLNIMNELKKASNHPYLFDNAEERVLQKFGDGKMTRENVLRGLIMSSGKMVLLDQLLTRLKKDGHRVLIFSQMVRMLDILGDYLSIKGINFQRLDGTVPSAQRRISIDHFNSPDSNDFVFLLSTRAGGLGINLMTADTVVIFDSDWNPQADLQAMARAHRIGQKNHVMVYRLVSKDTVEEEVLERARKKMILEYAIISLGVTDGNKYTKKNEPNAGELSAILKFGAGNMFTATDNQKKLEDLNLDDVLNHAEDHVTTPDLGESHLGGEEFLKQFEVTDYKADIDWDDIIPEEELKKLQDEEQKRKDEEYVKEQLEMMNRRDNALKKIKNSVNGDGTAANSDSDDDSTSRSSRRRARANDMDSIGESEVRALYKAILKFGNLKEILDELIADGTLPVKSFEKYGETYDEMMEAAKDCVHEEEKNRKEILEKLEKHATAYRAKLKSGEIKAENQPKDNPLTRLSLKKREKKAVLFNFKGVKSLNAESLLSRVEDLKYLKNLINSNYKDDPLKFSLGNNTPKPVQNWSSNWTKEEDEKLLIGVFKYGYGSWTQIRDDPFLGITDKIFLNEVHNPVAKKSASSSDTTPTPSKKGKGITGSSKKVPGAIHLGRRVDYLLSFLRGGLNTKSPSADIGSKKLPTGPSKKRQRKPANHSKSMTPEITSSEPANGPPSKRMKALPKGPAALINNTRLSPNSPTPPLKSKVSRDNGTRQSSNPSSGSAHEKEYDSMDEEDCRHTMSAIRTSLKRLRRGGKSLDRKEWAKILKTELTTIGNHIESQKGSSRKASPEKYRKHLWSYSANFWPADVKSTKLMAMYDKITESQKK

Chain of Protein translocase subunit SecA (Escherichia coli (strain K12)) (P10408 whole entry): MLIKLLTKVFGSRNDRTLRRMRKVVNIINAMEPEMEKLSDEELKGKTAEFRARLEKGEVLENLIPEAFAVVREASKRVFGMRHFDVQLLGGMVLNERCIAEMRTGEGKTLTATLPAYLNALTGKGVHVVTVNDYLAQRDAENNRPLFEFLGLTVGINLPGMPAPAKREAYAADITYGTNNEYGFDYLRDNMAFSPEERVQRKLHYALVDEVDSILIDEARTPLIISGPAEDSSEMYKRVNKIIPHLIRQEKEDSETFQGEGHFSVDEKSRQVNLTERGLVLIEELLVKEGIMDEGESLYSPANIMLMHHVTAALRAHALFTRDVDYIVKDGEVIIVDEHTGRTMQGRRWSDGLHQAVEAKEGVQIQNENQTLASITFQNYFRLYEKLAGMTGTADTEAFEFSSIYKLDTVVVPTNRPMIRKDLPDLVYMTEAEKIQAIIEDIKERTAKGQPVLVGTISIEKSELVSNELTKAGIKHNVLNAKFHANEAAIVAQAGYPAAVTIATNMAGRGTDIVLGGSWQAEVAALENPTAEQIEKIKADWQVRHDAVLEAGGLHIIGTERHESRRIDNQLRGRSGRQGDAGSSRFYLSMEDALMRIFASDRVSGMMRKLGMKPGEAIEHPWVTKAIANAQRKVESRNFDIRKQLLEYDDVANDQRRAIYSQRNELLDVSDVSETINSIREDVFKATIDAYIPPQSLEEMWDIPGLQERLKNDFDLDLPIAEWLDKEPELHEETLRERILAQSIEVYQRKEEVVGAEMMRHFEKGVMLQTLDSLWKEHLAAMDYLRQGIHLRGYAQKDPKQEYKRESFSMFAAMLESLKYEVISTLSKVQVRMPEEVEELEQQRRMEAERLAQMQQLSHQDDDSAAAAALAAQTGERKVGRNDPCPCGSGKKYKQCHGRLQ

SMILES	Percent Effect [1]	Percent Effect [2]	Percent Effect [3]	Percent Effect [4]	Percent Effect (Trypanosoma cruzi)	Percent Effect [5]	Percent Effect [6]	Percent Effect (Homo sapiens)	Percent Effect [7]	Percent Effect [8]	Percent Effect [9]
CCS(=O)(=O)N1CCC2(CCC2NC(=O)c2ccn(C)c2)CC1 (configuration not stated)	-3.75%	10.8%	1.1%	-0.914%	3.62%	-6.69%	18.8%	-26%	4.32%	15.4%	-3.62%
Cc1ccc(C)n1-c1ccc(C(=O)NCCNc2ncccn2)cc1	-1.31%	7.89%	-10.7%	-3.65%	3.46%	-6.83%	15%	-6.26%	9.36%	18.5%	0.738%
NC(=O)N1CCC2(CCN(Cc3cccc(F)c3)CC2)CC1	-2.86%	5.2%	-0.226%	14.9%	1.67%	-9.65%	14.3%	5.51%	5.38%	11.1%	-1.58%
Cc1n[nH]c(C)c1NC(=O)CN1CCCC(CNC(=O)C(C)(C)C)C1 (configuration not stated)	-2.53%	2.63%	0.454%	5.58%	-0.188%	2.68%	8.19%	21.7%	-1.47%	-2.44%	0.796%
COc1cc(N2CC[C@H](O)[C@@H]2Cc2cnn(C)c2)ncn1	-0.518%	10.8%	1.19%	-5.15%	-3.62%	8.6%	19.2%	-8.64%	3.24%	10.3%	-2.09%
COCCCNC(=O)CN(C)C(=O)c1cc(C)ccc1N(C)C(C)C	-2.35%	10.8%	-5.29%	6.07%	0.65%	-3.88%	0%	5.31%	1.98%	13.4%	-2.86%
O=C(CCc1ccc(O)cc1)N1CCC(Cc2ccc(CO)cc2)C1 (configuration not stated)	-2.29%	6.94%	21.8%	-5.94%	-2.82%	1.32%	8.6%	-10.8%	5.26%	12.8%	-1.12%
CCn1c(C)nnc1CN(C)C1CCN(Cc2cnc(C)cn2)C1 (configuration not stated)	-3.27%	10.8%	-13.9%	0.873%	-0.88%	-2.73%	7.81%	16.2%	8.6%	18.5%	-7%
Cc1nn(CC(=O)N2CCCC2Cn2cccn2)c(C)c1Cl (configuration not stated)	-7.11%	21.6%	0.532%	8.29%	5.86%	36.2%	22.9%	21.4%	9.9%	20.7%	-6.56%
Cc1ccc(CCNC(=O)N2CCCC(Cc3nccn3C)C2)cn1 (configuration not stated)	-5.16%	0%	-1.4%	2.27%	4.49%	-2.5%	9.89%	16.9%	7.92%	13.4%	-0.907%
CN(C)CCn1c(=O)oc2ccc(NC(=O)C3CCCO3)cc21 (configuration not stated)	-6.72%	5.33%	-5.94%	4.64%	-1.85%	1.56%	6.8%	5.49%	8.2%	11.1%	-5.1%
CCCNC(=O)c1sc(Nc2ccc(Cl)cn2)nc1C	-0.647%	17.3%	-1.88%	-4.2%	4.13%	-0.88%	13.5%	-1.08%	7.41%	7.69%	-6.09%
O=C(CSc1ccncc1)N1C[C@H]2CC[C@@H]1CN(Cc1cccnc1)C2	-4.31%	16.4%	10.6%	8.46%	7.05%	2.27%	6.74%	9.78%	5.38%	15%	-4%
CCN1CCN(c2ccc(F)cc2C(C)NCc2ccncc2)CC1 (configuration not stated)	-5.73%	0%	-10.3%	-1.77%	-2.25%	-3.72%	9.7%	6.08%	3.23%	6.17%	-0.559%
Cc1nn(C)c(N2CCOCC2)c1CNC(c1cccs1)C(C)C (configuration not stated)	-2.38%	21.1%	-9.37%	-0.827%	1.59%	1.8%	12.6%	-16.1%	10.3%	28.4%	-6.09%
CC(C)NC(=O)COc1nc(C(C)(C)C)no1	-4.03%	13.5%	-3.54%	27.8%	5.21%	0.952%	4.31%	-3.96%	-0.529%	4.88%	-3.56%
O=C(CCNc1ncccn1)NCCOc1ccc2c(c1)CCC2	-3.51%	15.8%	-0.433%	-5.56%	-4.39%	-2.52%	6.68%	1.31%	5.42%	18.5%	-3.74%

Reference: ChEMBL document CHEMBL3988442, “University of Dundee, Small-Polar-MMV Screening Library” (2021)
